This is an account of results in PubChem BioAssay (NCI).

This is part of a sample that, as a whole, favours compounds with a hit. Of some 83,000 tested, about 20% had one in any assay.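 96-well plates, one dose, 48 hours. Percent growth reported; active if below 10.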 Unmarked numbers belong to inactive results. The source made the active and inactive calls.

Among the test systems are NCI-H23 lung; NCI-H226 lung; NCI-H322M lung; HOP-62 NSCLC; NCI-H460 lung; HOP-92 NSCLC; NCI-H522 lung; A549/ATCC NSCLC; 786-0 renal; COLO 205 colon; DU-145 prostate; K-562 leukemia; MALME-3M melanoma; MDA-MB-231 breast; RXF 393 renal; SF-268 CNS; SF-295 CNS; SF-539 CNS; UACC-257 melanoma; M14 melanoma.
Holding throughout (test): NCI-60 one-dose screen, 48 h (100 = growth as untreated, 0 = no growth, -100 = all killed)
Conditions in all cases: 10 µM unless noted

Take `CC1=C(C)C(=O)C(Nc2cccc(C)c2)=C(Br)C1=O`: the growth with NCI-H23 lung is 85.1%; in the assay with NCI-H226 lung it was 92.2%; in the assay with NCI-H322M lung, 98.4%; in the assay with HOP-62 NSCLC, 90.7%; with NCI-H460 lung it was 103%; in the assay with HOP-92 NSCLC, -35.5% (active). In addition, the growth in the assay on NCI-H522 lung is 94.6%; in the assay on A549/ATCC NSCLC, 101%; with 786-0 renal, 107%; in the assay on COLO 205 colon, 126%; in the assay with DU-145 prostate, 104%; in the assay on K-562 leukemia, 2.13% (active). Besides, the growth in the assay on MALME-3M melanoma was 117%; with MDA-MB-231 breast it was 67.8%; in the assay with RXF 393 renal it was 106%; with SF-268 CNS, 100%; in the assay with SF-295 CNS it was 100%; with SF-539 CNS, 98.2%. Further, the growth in the assay with UACC-257 melanoma was 84.8%; in the assay on M14 melanoma it was 104%.
Turning to `Cc1cc2nc3c4cc(C#N)ccc4n(CCN(C)C)c3nc2cc1C`, the growth with NCI-H23 lung was -35% (active); with NCI-H226 lung, -21.5% (active); in the assay with NCI-H322M lung, -0.486% (active); in the assay on HOP-62 NSCLC, 4.29% (active); in the assay with NCI-H460 lung, -42.3% (active); in the assay on HOP-92 NSCLC, -19.1% (active). For the same compound, the growth was -52.1% (active) in the assay on NCI-H522 lung; -67.2% (active) in the assay with A549/ATCC NSCLC; 6.69% (active) in the assay with 786-0 renal; -82.7% (active) with COLO 205 colon; 5.75% (active) in the assay with DU-145 prostate; 3.51% (active) in the assay with K-562 leukemia. Besides, the growth with MALME-3M melanoma was -68% (active); with MDA-MB-231 breast, 8.68% (active); with RXF 393 renal it was -62.1% (active); in the assay with SF-268 CNS it was -7.74% (active); in the assay with SF-295 CNS it was -4.33% (active); in the assay on SF-539 CNS, -15.2% (active). The growth in the assay with UACC-257 melanoma was -25.5% (active); in the assay on M14 melanoma, -83.3% (active).
As to `NC1=NC2(CCCC2)N(c2ccc(S(=O)(=O)Nc3nccs3)cc2)C(N)=N1`, the growth with NCI-H23 lung was 101%; in the assay on NCI-H226 lung it was 100%; with NCI-H322M lung, 103%; in the assay with HOP-62 NSCLC, 110%; in the assay with NCI-H460 lung, 102%; in the assay on HOP-92 NSCLC, 113%. The growth is 102% with NCI-H522 lung; 104% with A549/ATCC NSCLC; 105% with 786-0 renal; 113% in the assay on COLO 205 colon; 111% in the assay on DU-145 prostate; 96.5% in the assay on K-562 leukemia. The growth in the assay on MALME-3M melanoma is 101%; in the assay with MDA-MB-231 breast it was 100%; in the assay on RXF 393 renal, 104%; in the assay on SF-268 CNS, 105%; in the assay on SF-295 CNS, 104%; in the assay with SF-539 CNS it was 95%. Moreover, the figures for the growth in the assay with UACC-257 melanoma and with M14 melanoma were 101% and 108%, respectively.
Regarding `COc1ccc(C2CC(c3cccc(OCCCCOc4cccc(C5=NOC(c6ccc(OC)cc6)C5)c4)c3)=NO2)cc1` (stereo not given), the growth is 103% in the assay with NCI-H23 lung; 100% with NCI-H226 lung; 94.7% in the assay with NCI-H322M lung; 105% in the assay with HOP-62 NSCLC; 102% with NCI-H460 lung; 104% in the assay with HOP-92 NSCLC. Also, the growth was 86.4% in the assay with NCI-H522 lung; 88.5% in the assay with A549/ATCC NSCLC; 99.1% in the assay with 786-0 renal; 100% in the assay with COLO 205 colon; 104% in the assay on DU-145 prostate; 45.1% in the assay on K-562 leukemia. Besides, the growth in the assay with MALME-3M melanoma is 110%; with MDA-MB-231 breast it was 99.9%; in the assay on RXF 393 renal it was 114%; with SF-268 CNS it was 108%; with SF-295 CNS, 101%; in the assay on SF-539 CNS, 111%. In addition, the growth was 96.9% in the assay on UACC-257 melanoma and 90.5% in the assay with M14 melanoma.
With `Cc1ccc(C(=O)CSc2nc3ccccc3c(=O)n2C)cc1`, the growth in the assay with NCI-H23 lung was 79.7%; in the assay on NCI-H226 lung, 78.5%; with NCI-H322M lung, 89.1%; in the assay on HOP-62 NSCLC, 94%; in the assay with NCI-H460 lung, 95.5%; in the assay on HOP-92 NSCLC it was 79.6%. Besides, the growth in the assay on NCI-H522 lung is 85.3%; in the assay on A549/ATCC NSCLC, 101%; in the assay on 786-0 renal, 97.9%; with COLO 205 colon it was 119%; with DU-145 prostate it was 95.3%; in the assay with K-562 leukemia, 68.8%. Besides, the growth in the assay with MALME-3M melanoma is 107%; with MDA-MB-231 breast, 80%; in the assay with RXF 393 renal it was 101%; with SF-268 CNS it was 94.5%; in the assay on SF-295 CNS, 88.6%; in the assay with SF-539 CNS, 93.4%. Also, the growth is 93.2% with UACC-257 melanoma and 94.3% with M14 melanoma.
With `CCN1CCN(c2ccc(NC(=O)Nc3ccc4c(ccn4-c4ccnc(C(=O)NC)c4)c3)cc2C(F)(F)F)CC1`, the growth in the assay on NCI-H23 lung was 81.8%; in the assay on NCI-H226 lung it was 92.8%; in the assay with NCI-H322M lung, 85.5%; with HOP-62 NSCLC, 79.1%; in the assay on NCI-H460 lung, 75.6%; in the assay with HOP-92 NSCLC, 84.7%. In addition, the growth is 105% with NCI-H522 lung; 91.3% with A549/ATCC NSCLC; 10.3% in the assay with 786-0 renal; 97.9% in the assay on COLO 205 colon; 86% in the assay with DU-145 prostate; -9.49% (active) with K-562 leukemia. In addition, the growth in the assay with MALME-3M melanoma is -65.2% (active); in the assay with MDA-MB-231 breast, 58.1%; in the assay with RXF 393 renal, -30.7% (active); in the assay with SF-268 CNS it was 83.9%; in the assay on SF-295 CNS, -47.1% (active); in the assay on SF-539 CNS, -55.3% (active). In addition, the growth in the assay with UACC-257 melanoma was 96.7%; with M14 melanoma it was 17.9%.
With `COc1cc(-c2nc(-c3ccccc3)[nH]c2-c2ccnc(NCCCNS(=O)(=O)c3ccc(C)cc3)n2)ccc1F`, the growth with NCI-H23 lung was 103%; with NCI-H226 lung it was 75.7%; with NCI-H322M lung it was 93.1%; in the assay on HOP-62 NSCLC it was 150%; in the assay with NCI-H460 lung it was 91.9%; in the assay with HOP-92 NSCLC it was 122%. The growth with NCI-H522 lung was 80%; in the assay with A549/ATCC NSCLC, 74.2%; in the assay on 786-0 renal it was 94.5%; in the assay on COLO 205 colon, 96%; with DU-145 prostate it was 86.7%; in the assay with K-562 leukemia, 58.9%. Besides, the growth was 100% in the assay with MALME-3M melanoma; 91.7% with MDA-MB-231 breast; 82.7% with RXF 393 renal; 80.2% in the assay on SF-268 CNS; 99.6% in the assay on SF-295 CNS; 89.4% with SF-539 CNS. Besides, the results for the growth in the assay on UACC-257 melanoma and with M14 melanoma were 99.7% and 77.7%, respectively.
Take `COc1ccc(/C=N/NC(=O)CSc2nc(-c3cnccn3)cc(-c3cccs3)c2C#N)cc1OC`: the growth in the assay on NCI-H23 lung is 66.6%; in the assay on NCI-H226 lung, 47%; in the assay on NCI-H322M lung, 91.9%; with HOP-62 NSCLC, 77.1%; in the assay with NCI-H460 lung it was 56.2%; with HOP-92 NSCLC, 37.8%. Also, the growth in the assay on NCI-H522 lung was 76.5%; with A549/ATCC NSCLC it was 74.8%; with 786-0 renal, 53.1%; in the assay on COLO 205 colon it was 107%; in the assay with DU-145 prostate it was 100%; in the assay on K-562 leukemia it was 95.5%. Besides, the growth in the assay on MALME-3M melanoma is 69.1%; in the assay with MDA-MB-231 breast it was 50.1%; in the assay on RXF 393 renal it was -12.9% (active); in the assay with SF-268 CNS, 70.5%; in the assay with SF-295 CNS, 83.1%; with SF-539 CNS it was 36.7%. The growth in the assay on UACC-257 melanoma is 91.7%; in the assay with M14 melanoma, 77.5%.
